Data taken from PubChem BioAssay AID1850 (Southern Research Specialized Biocontainment Screening …, 2009).
Out of some 310,000 compounds screened, about 1,000 (0.32%) were called active. No rule for the calls is given here. Not all results are given here. Entries with a potency or affinity are not part of this list.

Experiment: Inhibition of PhoP regulon, Salmonella typhi GFP reporter cells, confirmation, 4 h (AID 1850);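 also: 0% = induced wells with vehicle and 100% = uninduced wells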
Details: Salmonella Typhi PhoP-promoter GFP reporter, fluorescence, at 50 µM, stronger effect = higher value

Row | Compound | inhibition
1 | O=C(NCCc1ccccc1)c1nccc2ccccc12 | 3.49% (inactive)
2 | COCCC(=O)N1CCC(Oc2ccc(C(=O)N3CCC[C@H]3CO)cc2)CC1 | -1.9% (inactive)
3 | CCOC(=O)C1CCCN(C2CCN(Cc3nc(Cc4ccccc4)no3)CC2)C1 (stereo unspecified) | -4.46% (inactive)
4 | CS(=O)(=O)c1ccc(C(=O)NC(Cc2ccccc2)c2ccccc2)cc1 (stereo unspecified) | 2.4% (inactive)
5 | CS(=O)(=O)c1ccc(C(=O)NCc2ccccc2F)cc1 | 2.01% (inactive)
6 | O=C(O)c1cc(S(=O)(=O)NC(CO)C(O)c2ccc([N+](=O)[O-])cc2)ccc1Br (stereo unspecified) | 5.04% (inactive)
7 | Cc1ccc(NC(=S)NC(CO)C(O)c2ccc([N+](=O)[O-])cc2)cc1 (stereo unspecified) | 8.81% (inactive)
8 | Cc1ccc(-n2nc(C(=O)NN)c(C)c(C#N)c2=O)cc1Cl | -0.01% (inactive)
9 | CCOC(=O)N1CCC(NC(=O)c2ccccc2C(=O)O)CC1 | 2.93% (inactive)
10 | CCN(CC)S(=O)(=O)c1ccc(C)c(NC(=O)COc2ccc3c(C)cc(=O)oc3c2)c1 | -6.3% (inactive)
11 | CCCn1nnc(NC(=O)c2ccc([N+](=O)[O-])cc2Cl)n1 | -8.6% (inactive)
12 | Fc1ccc(-c2nc3ccccn3c2NCc2ccc3c(c2)OCO3)cc1 | -6.33% (inactive)
13 | Cc1ccc(NC(=S)NCCC2=CCCCC2)cc1 | -0.73% (inactive)
14 | O=C(NCCC1=CCCCC1)C(=O)NCc1ccccc1 | -1.97% (inactive)
15 | Clc1ccc(CNCCC2=CCCCC2)cc1 | -4.93% (inactive)
16 | Cc1ccc(CNC(=O)C(=O)NCCC2=CCCCC2)cc1 | -20.6% (inactive)
17 | CC(C)[C@H](NC(=O)c1ccccc1Cl)C(=O)OCc1cc([N+](=O)[O-])cc2c1OCOC2 | -4.37% (inactive)
18 | O=C(O)CCC(=O)Nc1nc2nccc(-c3ccccc3)n2n1 | -7.87% (inactive)
19 | CCOc1cc(/C=C2/C(=N)N3N=C(C)SC3=NC2=O)ccc1OS(=O)(=O)c1ccc(C)cc1 | 18.2% (inactive)
20 | O=C(Nc1cc2c3c(c1)CC(=O)N3CCC2)c1ccc(Br)o1 | 2.71% (inactive)
21 | CCNC(=S)NNC(=O)c1cc(-c2cccc(OCC)c2)nc2ccccc12 | 10.8% (inactive)
22 | O=C(CCc1ccccc1)NNC(=O)c1ccccc1Br | -5.24% (inactive)
23 | CCNc1ccc(C2(O)C(=O)c3ccccc3C2=O)cc1 | -8.28% (inactive)

Row | Compound | inhibition
24 | O=[N+]([O-])c1ccc(O)c2cccnc12 | 2.39% (inactive)
25 | Cc1ccc([N+](=O)[O-])c2cccnc12 | -3.26% (inactive)
26 | O=[N+]([O-])c1cccc2c(Cl)ccnc12 | 5.29% (inactive)
27 | Clc1cc2cccnc2c2ccccc12 | -17.8% (inactive)
28 | O=[N+]([O-])c1ccc(Cl)c2cccnc12 | -13% (inactive)
29 | Oc1c(I)cc(I)c2cccnc12 | 8.57% (inactive)
30 | Oc1ccc(F)c2cccnc12 | 8.36% (inactive)
31 | O=[N+]([O-])c1cc2cccnc2c2ncccc12 | -13.3% (inactive)
32 | Cc1oc2cc3oc(=O)c(CC(=O)NCC(=O)N[C@@H](C(=O)O)c4ccccc4)c(C)c3cc2c1C | 3.13% (inactive)
33 | Cc1ccccc1OCC(=O)Nc1nc2ccccc2[nH]1 | 9.79% (inactive)
34 | COc1cccc(CN2CCNC(=O)C2CC(=O)N2CCOc3ccccc3C2)c1OC (stereo unspecified) | -0.13% (inactive)
35 | O=c1cc(-c2ccccc2)nc(SCCOc2ccccc2Cl)[nH]1 | 3.72% (inactive)
36 | Cc1ccc(C(=O)Nc2cccnc2)cc1S(=O)(=O)N1CCCC1 | -5.54% (inactive)
37 | O=c1[nH]c(=S)[nH]c(O)c1N=Nc1ccc2c(c1)OCO2 | -4.29% (inactive)
38 | Cc1ccc(Cl)cc1N1CCN(C(=O)Cc2ccc(-n3c(=O)[nH]c4ccsc4c3=O)cc2)CC1 | 2.93% (inactive)
39 | O=C1Nc2ccccc2/C1=C/c1ccccc1F | -2.26% (inactive)
40 | O=C(c1nc2ccccn2c1CN1CCN(c2ccccc2O)CC1)N1CCCC1 | -2.41% (inactive)
41 | OC(C#CCN1CCCCC1)c1ccccc1 (stereo unspecified) | -17.1% (inactive)
42 | Cc1ccc(NC(=O)CSc2ncccc2C(=O)Oc2cccc([N+](=O)[O-])c2)cc1Cl | -7.7% (inactive)
43 | CCOc1ccc(S(=O)(=O)NCCC(=O)NCc2cccnc2)cc1 | 9.15% (inactive)
44 | C#CCOCCOCCOCCNc1nc(N2CCN(C(=O)CCCCCCCCCCNC(=O)[C@H]([C@@H](C)CC)n3cc(CCCCCN)nn3)CC2)nc(N2CCN(C(=O)CCCCCCCCCCNC(=O)[C@H](CCCCN)n3cc(CCCC(=O)O)nn3)CC2)n1 | -21.1% (inactive)
45 | C#CCOCCOCCOCCNc1nc(N2CCN(C(=O)CCCCCCCCCCNC(=O)[C@@H](CCC(=O)O)n3cc(CCCCCN)nn3)CC2)nc(N2CCN(C(=O)CCCCCCCCCCNC(=O)[C@H]([C@@H](C)CC)n3cc(CCCCCN)nn3)CC2)n1 | -8.02% (inactive)
46 | C#CCOCCOCCOCCNc1nc(N2CCN(C(=O)CCCCCCCCCCNC(=O)[C@H](CCCCN)n3cc(CCO)nn3)CC2)nc(N2CCN(C(=O)CCCCCCCCCCNC(=O)[C@@H]([C@H](C)O)n3cc(C)nn3)CC2)n1 | -15.8% (inactive)

Row | Compound | inhibition
47 | C#CCOCCOCCOCCNc1nc(N2CCN(C(=O)CCCCCCCCCCNC(=O)[C@H]([C@@H](C)CC)n3cc(CCCCCN)nn3)CC2)nc(N2CCN(C(=O)CCCCCCCCCCNC(=O)[C@@H]([C@H](C)O)n3cc(C)nn3)CC2)n1 | 60.5% (inactive)
48 | CCC(Oc1ccc(C)cc1)C(=O)Nc1ccc2c(c1)n(C)c(=O)n2C (stereo unspecified) | -3.92% (inactive)
49 | CCNC(=O)CC1SC(=Nc2cccc3ccccc23)N(C)C1=O (stereo unspecified) | -5.94% (inactive)
50 | CCN(CC(=O)NC(=O)Nc1ccccc1F)Cc1ccccc1 | -3.48% (inactive)
51 | CCN1CCN(C(=O)CCCn2c(C)c3cnn(-c4ccccc4)c(=O)c3c2C)CC1 | -6.37% (inactive)
52 | O=C(CN(CCO)c1ccccc1)Nc1ccc(Cl)c(S(=O)(=O)N2CCOCC2)c1 | -1.19% (inactive)
53 | Clc1ccc2[nH]c3c(NCC4CCCO4)ncnc3c2c1 (stereo unspecified) | -14% (inactive)
54 | Cc1ccc2[nH]c3c(NCc4ccccc4)ncnc3c2c1 | -1.37% (inactive)
55 | Clc1ccc2[nH]c3c(NCCN4CCOCC4)ncnc3c2c1 | 0.11% (inactive)
56 | C=CCNc1ncnc2c1[nH]c1ccccc12 | -0.69% (inactive)
57 | CCCNC(=O)c1oc2ccc3c(c2c1C)C=CC(C)(C)O3 | -5.94% (inactive)
58 | Cc1nc2ccccn2c1C(=O)NNC(=S)Nc1ccc(Cl)cc1 | 0.64% (inactive)
59 | COc1ccc(C[C@H]2CN3C(=NC[C@H]3Cc3ccccc3)N2CCNC(=O)c2ccc(C)c(Br)c2)cc1 | 26.2% (inactive)
60 | Cc1ccc(C(=O)NCCN2C3=NC[C@H](Cc4ccc(O)cc4)N3C[C@H]2Cc2ccc(O)cc2)cc1Br | 12.4% (inactive)
61 | O=C(Nc1ccnn1C1CCN(C/C=C/c2ccccc2)CC1)C1CCCC1 | -2.03% (inactive)
62 | COC(=O)C1=NN(c2ccc(C)cc2)C2(S1)SC(C(C)=O)=C(C)N2c1ccccc1 (stereo unspecified) | -16.3% (inactive)
63 | OC(CNCc1ccc(Cl)cc1)COc1ccccc1 (stereo unspecified) | 11.1% (inactive)
64 | CC(=O)c1cccc(OCC(O)CNCCc2ccc(Cl)cc2)c1 (stereo unspecified) | 4.73% (inactive)
65 | OC(CNCc1ccccc1)COc1ccccc1 (stereo unspecified) | 18.5% (inactive)
66 | COc1ccc(NCC(O)COc2ccc(C(C)(C)C)cc2)cc1 (stereo unspecified) | 10.5% (inactive)
67 | CC(C)(C)NCC(O)COc1ccc(Br)cc1 (stereo unspecified) | -6.26% (inactive)
68 | COc1ccc(CCNCC(O)COc2ccc(Cl)cc2)cc1OC (stereo unspecified) | 5.92% (inactive)
69 | Cc1cc(Cl)ccc1OCC(O)CNCCc1ccc(S(N)(=O)=O)cc1 (stereo unspecified) | -14.1% (inactive)

Row | Compound | inhibition
70 | OC(CNCCC(c1ccccc1)c1ccccc1)COc1ccccc1 (stereo unspecified) | -4.1% (inactive)
71 | CC1=NN(C(=O)c2c(Br)cnn2C)C(O)(C(F)(F)F)C1 (stereo unspecified) | 14.8% (inactive)
72 | CC(C)(C)c1ccc(C(=O)NNC(=S)NC(=O)c2cccnc2)cc1 | 7.73% (inactive)
73 | CCn1c(SCC(=O)Nc2oc(C)c3c(C)n[nH]c(=O)c23)nc2sc(C)c(C)c2c1=O | -1.81% (inactive)
74 | CCOc1ccc(NC(=O)C2CCCN(S(=O)(=O)c3ccc4[nH]c(=O)ccc4c3)C2)cc1 (stereo unspecified) | 4.78% (inactive)
75 | COc1ccc(NC2c3ccccc3C(=O)N2c2ccccn2)cc1 (stereo unspecified) | 0.4% (inactive)
76 | COc1ccc(C(C)=O)cc1CSc1nnc(Nc2ccc(C)cc2)s1 | 7.09% (inactive)
77 | Cc1nn2c(-c3cccnc3)ccnc2c1-c1ccccc1 | -4.51% (inactive)
78 | COc1ccc(N2C(=O)CC(C#N)=C2N)cc1 | 17.1% (inactive)
79 | COc1ccc(-n2nc(C)c3c(=O)c4c([nH]c32)CCCC4)cc1 | 7.61% (inactive)
80 | Cc1cccc(NC(=O)CN2C(=O)C(C)Oc3ccccc32)n1 (stereo unspecified) | -5.84% (inactive)
81 | CN1C(=O)Cc2cc(S(=O)(=O)N3CCN(c4ccc(Cl)cc4)CC3)ccc21 | 3.82% (inactive)
82 | C=CCc1c(C)nc(C)nc1N/N=C/c1ccccc1O | -9.46% (inactive)
83 | COc1ccc(OCCCC(=O)OC(C)C(=O)Nc2cccc(C(C)=O)c2)cc1 (stereo unspecified) | 15.1% (inactive)
84 | O=C(Cn1cc([N+](=O)[O-])ccc1=O)NCc1ccc(Cl)cc1Cl | -7.2% (inactive)
85 | COC(=O)c1ccc(CNCC(O)COc2ccc(-c3ccccc3)cc2)cc1 (stereo unspecified) | 10.8% (inactive)
86 | CC(C)N(CCNCC(O)COc1ccc(C(C)(C)c2ccccc2)cc1)C(C)C (stereo unspecified) | -17.3% (inactive)
87 | COc1ccc(OC)c(-n2nnnc2SCC(=O)NCc2ccc3c(c2)OCO3)c1 | 0.94% (inactive)
88 | COc1ccc2[nH]c3c(Cl)ncnc3c2c1 | 1.3% (inactive)
89 | c1ccc2c(c1)[nH]c1cnccc12 | 7.53% (inactive)
90 | COc1ccc2[nH]c3c(=S)nc[nH]c3c2c1 | 3.32% (inactive)
91 | c1ccc2c(c1)[nH]c1ccncc12 | -9.87% (inactive)
